Screens from PubChem BioAssay.
VLA-4 agonist – allosterically activates the human VLA-4 integrin; Jurkat cells, LDV-FITC binding, flow cytometry; activation, % at 10 µM (by protocol); 24,000 tested, under 10 active; AID 528;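 active = fluorescent ligand binding to cells raised by more than 40% of the manganese-induced maximum; inconclusive = compound's own fluorescence above 85% of the ligand control signal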;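 also: 0% = ligand binding without compound and 100% = manganese-stimulated maximal binding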
Target sequence (P13612 whole entry, looked up): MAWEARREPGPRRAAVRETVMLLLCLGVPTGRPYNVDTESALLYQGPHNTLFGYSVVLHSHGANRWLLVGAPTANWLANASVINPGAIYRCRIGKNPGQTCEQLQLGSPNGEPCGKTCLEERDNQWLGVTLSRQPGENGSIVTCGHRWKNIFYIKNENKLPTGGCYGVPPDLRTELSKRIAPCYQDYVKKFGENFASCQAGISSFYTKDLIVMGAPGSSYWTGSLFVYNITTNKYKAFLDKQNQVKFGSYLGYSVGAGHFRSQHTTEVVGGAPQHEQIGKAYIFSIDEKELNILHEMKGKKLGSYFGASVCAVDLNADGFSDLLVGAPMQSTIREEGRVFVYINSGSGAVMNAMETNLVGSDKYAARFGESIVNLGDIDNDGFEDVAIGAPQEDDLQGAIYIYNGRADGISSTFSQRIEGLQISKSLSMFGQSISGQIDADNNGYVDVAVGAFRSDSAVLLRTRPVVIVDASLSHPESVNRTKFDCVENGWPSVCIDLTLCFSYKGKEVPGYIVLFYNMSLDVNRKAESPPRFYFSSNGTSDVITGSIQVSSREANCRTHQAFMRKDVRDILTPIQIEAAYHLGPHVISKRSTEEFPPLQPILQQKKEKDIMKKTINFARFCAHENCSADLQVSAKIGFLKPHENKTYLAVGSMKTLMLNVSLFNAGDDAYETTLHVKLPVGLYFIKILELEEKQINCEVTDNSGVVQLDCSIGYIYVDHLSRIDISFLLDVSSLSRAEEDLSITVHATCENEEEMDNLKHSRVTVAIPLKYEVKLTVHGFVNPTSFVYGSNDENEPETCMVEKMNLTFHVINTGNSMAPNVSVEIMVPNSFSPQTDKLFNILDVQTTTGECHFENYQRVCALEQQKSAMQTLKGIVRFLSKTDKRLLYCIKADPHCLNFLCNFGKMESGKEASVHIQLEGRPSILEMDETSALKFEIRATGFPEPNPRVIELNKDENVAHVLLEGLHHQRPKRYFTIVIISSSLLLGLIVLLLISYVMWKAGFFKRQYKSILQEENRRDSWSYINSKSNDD
Jurkat autofluor – compound fluoresces in Jurkat cells, VLA-4 screen interference. AID 576. hit rate 0.61% among 24,000. compound autofluorescence, flow cytometry; stronger effect = higher value; 1 = vehicle-only cell background. fluorescence ratio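 (tested at 10 µM compound in the well)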;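 active = fluorescence ratio above 2.44, which is 1 plus 3 SD of all ratios; inconclusive = signal too bright to measure linearly, ratio around 10 or more; inactive = fluorescence ratio below 2.44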;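 also: green fluorescence of cells measured with 488 nm excitation and 530 nm emission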
FPR ligand – binds the human formylpeptide receptor FPR; P21462; FPR-expressing cells, fluorescent ligand binding, flow cytometry; inhibition, % (no concentration beside the values); hit rate 0.74% among 24,000;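 also: 0% = buffer wells and 100% = receptor blocker peptide wells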
FPRL1 ligand – human FPRL1 ligand, with FPR counter-screen. hit rate 0.3% among 24,000. AID 441. FPRL1-expressing cells, fluorescent ligand binding inhibition, flow cytometry. P25090. inhibition, % (concentration not given with the values);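 also: 0% = buffer alone and 100% = receptor blocker peptide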
VLA-4 antagonist – inhibition of LDV-FITC ligand binding to human VLA-4 integrin | P13612 | Jurkat cells, LDV-FITC binding with Mn2+, flow cytometry; 100% = Mn2+-driven binding gain fully reversed | inhibition, % at 10 µM (by protocol) | hit rate 0.2% among 24,000 | AID 529;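 active = inhibition above 50%; inconclusive = compound itself fluorescent, judged against control cell fluorescence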;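 also: 0% = Mn2+ stimulated cells lacking compound and 100% = ligand binding without Mn2+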
Proteasome disasm – blocks ATP-dependent breakdown of the yeast 26S proteasome | hit rate 0.2% among 24,000 | anti-FLAG beads, GFP-proteasome disassembly, flow cytometry | inhibition of disassembly, % (no concentration beside the values);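 active = inhibition of disassembly above about 33%, limit read from the data; inconclusive = likely self-fluorescent, control bead median signal at least 40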;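 also: plate controls were ATP control with full disassembly for no effect and ATP-gamma-S intact proteasomes for full effect; higher percent means more bead fluorescence retained so stronger block of disassembly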
* marks the source's active call; other numbers are inactive results; u = inconclusive; x = no result given. An excerpt weighted towards active compounds, which were near 1.9% of everything screened. Rule as the data show it, unless noted: active = inhibition above about 30%; inconclusive = no clear call, values can overlap the other calls; inactive = below that.

SMILES | VLA-4 agonist | Jurkat autofluor | FPR ligand | FPRL1 ligand | VLA-4 antagonist | Proteasome disasm
CCOC(=O)Cc1nn2c(=O)cc(C)nc2s1 | 0.0 | 1.14 | -1.9 | -3.5 | -17.0 | 0.0
COc1cc(C)nc(SCC(N)=O)n1 | 5.0 | 1 | -2.4 | 8.0 | -4.0 | -0.8
CCOc1cc(C2C(C(=O)OC)=C(C)N=C3SCCC(=O)N32)ccc1OC(C)=O (centres undefined) | u | 2.7* | -2.8 | -7.7 | u | 1.3
O=C(NC1CCCC1)c1sc(=S)n2c1[nH]c(=O)c1ccccc12 | u | 1.44 | 94.8* | -0.5 | u | -0.7
Cc1cccc(-n2nc3c(c2NC(=O)c2ccco2)CSC3)c1C | -7.0 | 1.02 | 96.4* | -1.7 | 2.0 | 0.2
CCOc1cccc(/C(O)=C2/C(=O)C(=O)N(Cc3ccco3)C2c2ccncc2)c1 (centres undefined) | x | x | 48.2* | 28.6 | x | x
O=C(O)c1cccc(NS(=O)(=O)c2cccc3cccnc23)c1 | 3.0 | 1.16 | 4.1 | 3.6 | -23.0 | 0.0
COc1ccccc1C1/C(=C(\O)c2ccc3c(c2)OCCO3)C(=O)C(=O)N1CCCN(C)C (centres undefined) | x | x | -2.3 | 5.4 | x | x
CC(C)Cn1c(=O)c(C2=NS(=O)(=O)c3ccccc3N2)c(O)c2ccccc21 | -53.0 | 0.98 | 3.8 | -5.2 | 59.0* | -2.0
CCC(=O)/C=C1\Sc2ccc(OC)cc2N1CCO | 4.0 | 1.02 | 12.6 | 13.7 | -15.0 | 0.1
CC(C)n1ncc(C(N)=O)c1N | -1.0 | 0.99 | -3.2 | 1.1 | 18.0 | 1.4
COc1ccccc1C1/C(=C(/O)c2ccccc2)C(=O)C(=O)N1CC(C)C (centres undefined) | 10.0 | 1.06 | 63.0* | -3.5 | -18.0 | -0.8
CCCc1cc(=O)n2[nH]c(C)c(-c3ccccc3)c2n1 | x | x | 34.7* | 28.8 | x | x
Cc1cc(SCC(N)=O)nc(SCC(=O)c2ccccc2)n1 | 5.5 | 1.01 | 48.2* | 48.8* | -2.0 | -0.2
O=C(Nc1ccon1)c1cnc2sccn2c1=O | u | 2.49* | -0.6 | -1.7 | u | -0.8
COC(=O)c1ccc2c(c1)N(Cc1nc(-c3cccc(Cl)c3)oc1C)C(=O)C1CCCN21 (centres undefined) | 8.0 | 1.16 | -0.4 | -6.7 | 9.0 | 81.4*
COc1ccc(C2/C(=C(/O)c3ccccc3)C(=O)C(=O)N2CC(C)O)c(OC)c1 (centres undefined) | u | 1.52 | 42.2* | 6.7 | u | 0.4
CCCOC(=O)CSc1nc(N)c(C#N)c(CC)c1C#N | 6.5 | 1.03 | 5.4 | -2.9 | -6.5 | -0.5
CCOc1ccccc1N1CCN(c2nc(N)c(C#N)c(CC#N)c2C#N)CC1 | u | 5.24* | 1.0 | -5.8 | u | 19.2
CCOC(=O)c1c(C)[nH]c(C(=O)Cn2c(=O)c3c(ncn3CC)n(Cc3ccccc3)c2=O)c1C | 1.0 | 1.17 | -7.4 | -3.5 | 16.0 | 70.0*
Cc1noc(/C=C/c2ccco2)c1S(=O)(=O)N1CCC(C(=O)N(C)Cc2ccccc2)CC1 | -2.0 | 1.09 | -1.9 | -0.7 | 24.0 | 45.8*
O=C(CSC1=NCCS1)NCc1ccco1 | -5.0 | 1 | -2.5 | 3.0 | -1.5 | 0.1
CC1(C)CC2(CCO1)OC(=O)CC2C(=O)NCCc1ccccc1 (centres undefined) | u | 1.08 | -3.2 | -5.8 | u | -1.1
C=CCN(C1CCCCC1)S(=O)(=O)c1ccc2c(c1)oc(=O)n2C | u | 2.37 | -8.6 | -10.8 | u | 0.8
Cc1ccsc1C1C2=C(CC(C)(C)CC2=O)Nc2ncnn21 (centres undefined) | 15.0 | 1.08 | 36.0* | 2.0 | -41.0 | -2.8
SMILES | VLA-4 agonist | Jurkat autofluor | FPR ligand | FPRL1 ligand | VLA-4 antagonist | Proteasome disasm
CCCc1noc2c1C(c1ccoc1)C(C#N)=C(N)N2 (centres undefined) | -7.0 | 0.97 | -2.6 | 5.7 | 12.0 | 1.2
Cc1ccsc1C1C2=C(CCCC2=O)Nc2ncnn21 (centres undefined) | -1.0 | 0.98 | 8.8 | -2.4 | -25.5 | -1.2
O=C1CCCCCN1CSc1nc2ccccc2s1 | -3.0 | 0.93 | 9.5 | 14.3 | -24.5 | -0.1
COc1ccc(OC)c(NC(=O)C2C3CCC(C3=C(C)C)C2C(=O)O)c1 (centres undefined) | x | x | 38.3* | 25.5 | x | x
CCOC(=O)N1CCC(NC(=O)CCc2c(C)nc3nc(C)nn3c2C)CC1 | 7.0 | 1.02 | -0.5 | -1.5 | -1.0 | -0.6
Cc1oc2cc(O)cc(O)c2c(=O)c1-c1ccc2c(c1)OCCCO2 | x | x | 31.4* | 23.0 | x | x
Cc1cccc(-n2ncc3c(NCCCn4ccnc4)ncnc32)c1 | 1.0 | 1.01 | -10.8 | -1.3 | -16.5 | -4.9
O=C(C1=C(O)C(=O)N(CCN2CCOCC2)C1c1ccccc1)c1cccs1 (centres undefined) | x | x | 44.2* | 28.4 | x | x
O=c1c2ccccc2nnn1CSc1nc2cc(Cl)ccc2c(=O)n1Cc1ccco1 | 2.0 | 1.02 | -5.3 | 3.2 | -25.0 | -1.8
COc1cc(C2N(c3cc(C)on3)C(=O)C3CCCN32)cc(OC)c1OC (centres undefined) | -1.0 | 0.96 | 1.7 | -2.8 | -35.0 | -0.6
COc1ccc(OC)c(C2/C(=C(/O)c3ccccc3)C(=O)C(=O)N2Cc2ccco2)c1 (centres undefined) | x | x | 92.0* | -14.6 | x | x
COc1cc(-n2nc(C)c3c2OC(N)=C(C#N)C3c2ccccc2)c(Cl)c(Br)c1O (centres undefined) | u | 2.95* | 36.2* | -1.8 | u | 5.0
CC(=O)NCC(=O)N(Cc1ccco1)C1(C(=O)NC2CCCCC2)CCCCC1 | -0.7 | 1 | -3.8 | 0.2 | -3.7 | -1.9
Cc1[nH]n2c(=O)cc(-c3ccc([N+](=O)[O-])cc3)nc2c1-c1ccccc1 | x | x | 69.6* | 47.3* | x | x
COc1ccc2nc(NC(=O)C3CCCN(S(=O)(=O)c4cccc5nonc45)C3)sc2c1 (centres undefined) | u | 2.57* | 0.1 | 11.4 | u | 31.7
CC(=O)c1c(C)nc(-c2ccc(Cl)cc2)nc1N=CN(C)C | u | 3.19* | -14.8 | -11.9 | u | 2.2
Cc1cc(C)cc(NS(=O)(=O)c2ccc3[nH]c(=O)[nH]c3c2)c1 | -12.5 | 1.18 | 1.4 | -1.9 | -1.5 | -3.4
Cc1ccc(C2/C(=C(/O)c3ccc(Br)cc3)C(=O)C(=O)N2Cc2ccco2)o1 (centres undefined) | x | x | 30.8* | -1.8 | x | x
Cc1noc(/C=C/c2ccco2)c1S(=O)(=O)N1CCC(C(=O)N2c3ccccc3CC2C)CC1 (centres undefined) | 2.0 | 1.06 | -4.3 | -3.9 | -4.0 | 105.2*
NC(=O)c1cccn1Cc1ccccc1Cl | -8.0 | 1.03 | 1.1 | 1.7 | 6.0 | 2.3
CCOC(=O)Cc1cc(=O)n2[nH]c(C)c(-c3ccccc3)c2n1 | x | x | 51.2* | 26.0 | x | x
